# Shn3 inh set2 = reduction of Shn3 3'UTR firefly luciferase signal, primary screen, Schnurri-3 inhibitor project, cell-based, Clone20 osteoblasts, set 2; inhibition, % at 12.5 µM; Clone20 osteoblast Shn3 3'UTR firefly luciferase, 24 h; 360,000 tested, 0.52% active; AID 588674, 2011;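 active = mean inhibition of at least 75% with every replicate also reaching 75%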;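 also: 0% = median of neutral control wells and 100% = pilot-screen positive control compound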
# Peg3 prom inh = Peg3 promoter-driven luciferase inhibitors, primary screen, cell-based, HeLa, luciferase luminescence; HeLa PEG-Prom luciferase reporter, overnight; 360,000 tested, 1.7% active; AID 588405, 2011; inhibition, % at 20 µM;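 active = inhibition of at least 50% at 20 µM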
# TROY NFkB inh = inhibitors of TROY-driven NF-kB signaling, primary screen, Q293 LMP1-TROYcd cells, NF-kB luciferase, uHTS | Q293 LMP1-TROYcd NF-kB luciferase reporter, 4 h | inhibition, % at 10 µM | AID 1347056, 2019 | 360,000 tested, 0.98% active;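 active = compounds whose plate-normalised and pattern-corrected inhibition of the luciferase reporter signal at the single screening dose is 50% or more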
# MITF TRPM1 inh = inhibitors of MITF-dependent TRPM1 promoter reporter, primary screen, cell-based, SK-MEL-5, single point, luciferase; inhibition, % at 12.5 µM; AID 488899, 2010; 330,000 tested, 0.83% active; SK-MEL-5 TRPM1 promoter luciferase, 24 h;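 active = mean inhibition across replicates of 60% or more, whatever share of single replicates reaches that level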
# TWEAK Fn14 block = inhibitors of TWEAK-Fn14 signaling, primary screen, luciferase reporter cells, uHTS; 360,000 tested, 2% active; inhibition, % at 10 µM; AID 1159606, 2016; TWEAK-stimulated Fn14 reporter cells, luciferase luminescence, 8 h; in the data active = inhibition above about 50%
# EBV LMP1 NFkB = EBV LMP1-driven NF-kappaB luciferase reporter inhibitors, primary screen, cell-based, luminescence, single point; 350,000 tested, 0.69% active; inhibition, % at 12.5 µM; LMP1-induced NF-kappaB luciferase reporter cells; in the data active = inhibition above about 41%;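 also: 0% = neutral control wells and 100% = reference inhibitor control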
# * hit, by the source's call; nt = no result shown. In the library only some 4.1% were active in any assay of this set; here they are far more common.
SMILES,Shn3 inh set2,Peg3 prom inh,TROY NFkB inh,MITF TRPM1 inh,TWEAK Fn14 block,EBV LMP1 NFkB
c1ccc(CN2CCC(Nc3ncnc4sccc34)CC2)cc1,14,-12,0,-3,-3,-7
CCOc1ccc(S(=O)(=O)NCC2CCCO2)c2ccccc12 (stereo unspecified),-9,15,3,9,1,0
Nn1cnnc1SCC(=O)Nc1ccc2c(c1)OCO2,0,10,-16,5,7,7
CC(C)c1ccc(NC(=O)CN(C)C2=NS(=O)(=O)c3ccccc32)cc1,1,1,-8,nt,11,-1
O=C(CSc1nnc(-c2cccc(S(=O)(=O)N3CCOCC3)c2)n1C1CCCCCC1)NCc1ccccc1,12,27,6,13,2,47*
Nc1c(C(=O)NC2CC2)sc2nc3c(c(-c4ccco4)c12)CC/C3=C/c1ccco1,-4,-7,8,-3,83*,1
CCOC(=O)C1=NOC(COc2ccccc2C=O)C1 (stereo unspecified),3,5,-2,-9,-21,3
CCNC(=S)N(Cc1ccco1)Cc1cc2cc(OCC)ccc2[nH]c1=O,-3,7,-6,10,13,-4
Cc1ccc(C(=O)O)cc1NS(=O)(=O)c1ccc2ccccc2c1,2,0,13,12,5,1
O=C(/C=C/c1ccccc1)c1ccc(NC2=NCCCS2)cc1,-2,-131,11,-31,39,-22
CCC(=O)N1CCN(c2ccc(NC(=O)c3cc4ccccc4o3)cc2Cl)CC1,53,108*,66*,52,93*,27
Cc1nc(Nc2ccc(C(=O)O)cc2)nc(Nc2ccc(C(=O)O)cc2)c1[N+](=O)[O-],-5,11,-1,-2,12,-5
CCOc1ccc(C(=O)N(CC)CC(=O)Nc2ccc3c(c2)OCCO3)cc1OCC,-2,0,-3,-6,-3,1
O=[N+]([O-])c1cc(S(=O)(=O)NCCN2CCOCC2)ccc1Sc1nnnn1-c1ccccc1,8,42,22,79*,89*,-11
COc1ccc(OC)c(S(=O)(=O)Nc2ccc3c(c2)OCCO3)c1,-4,19,76*,nt,84*,27
CCCCC(O)(c1ccc(OC)cc1)C(CN1CCOCC1)c1ccccc1 (stereo unspecified),25,52*,12,-7,27,5
N#Cc1cnc(Nc2nc3ccccc3o2)nc1-c1ccccc1,-28,-29,7,-9,-3,-13
Cc1ccc(S(=O)(=O)N2CCOCC2)cc1NC(=O)c1cc([N+](=O)[O-])ccc1N1CCOCC1,-4,-4,-11,5,-2,-7
CCCc1cc(=O)oc2cc(OCC(=O)NCCc3c[nH]c4ccccc34)ccc12,3,57*,-7,0,-14,-7
COc1cc(/C=N/Nc2nc(C)cc(C)n2)ccc1OC(=O)c1ccco1,3,-16,0,0,10,4
O=C(COC(=O)c1nc(Cl)c(Cl)c(Cl)c1Cl)c1ccc[nH]1,10,51*,67*,21,49,-12
C[N+]1(C2CCC3CCCC2C3O)CCCCC1 (stereo unspecified),-9,2,6,2,3,-6
CCCC(=O)NCCc1nc2ccccc2n1C,-1,6,-26,2,-1,-2
COc1ccc(Br)c(OC)c1C(=O)NC(=O)Nc1nc(C)cc(C)n1,9,21,7,7,14,-11
COc1ccccc1N1CCN(c2ccc([N+](=O)[O-])cc2Cl)CC1,4,-21,-4,5,10,5
SMILES,Shn3 inh set2,Peg3 prom inh,TROY NFkB inh,MITF TRPM1 inh,TWEAK Fn14 block,EBV LMP1 NFkB
Cc1cccc2cc(C#N)c(SCC(=O)N3CC(=O)Nc4ccccc43)nc12,28,21,35,65*,10,-49
COc1ccc(-c2cc(C(F)(F)F)nc(S(=O)(=O)CCCC(=O)Nc3cccc(O)c3)n2)cc1OC,-3,96*,53*,nt,96*,nt
c1ccc(-c2cc(-c3nc(-c4ccccn4)no3)c3ccccc3n2)cc1,28,8,-4,-10,22,12
O=C(NCc1ccc2c(c1)OCO2)c1nc(S(=O)(=O)Cc2ccccc2)ncc1Cl,94*,106*,60*,52,73*,-8
N#C/C(=C\c1ccc(Sc2ccccc2)o1)c1nc2ccccc2[nH]1,-60,-269,-11,-116,-6,-12
COc1ccc(-c2csc(N(Cc3ccccc3)C(=O)COc3ccc(Cl)cc3)n2)cc1,-6,70*,-8,2,-8,-4
Cc1ccc(Cc2c(C3CCCCC3)nc3c4ccccc4ccn23)cc1,-35,-138,69*,nt,60*,nt
CSCCC(NC(=O)c1ccco1)C(=O)NC1CCC(C)CC1 (stereo unspecified),-91,-175,-18,-110,-9,-25
Cc1nnc(NC(=O)CSc2ncnc3scc(-c4ccccc4)c23)s1,-4,12,22,8,-1,-2
Cn1nc(-c2ccc(OCC(=O)Nc3ccccc3)cc2)c2ccccc2c1=O,10,2,15,7,53*,-2
O=C(O)c1ccc(-c2ccc(-c3ccccc3)cc2)s1,5,85*,-28,81*,43,2
CC(C)(C)C(=O)Nc1ccc(Sc2ccc([N+](=O)[O-])cc2)cc1,48,34,49,4,51*,24
Cn1nc(C(F)(F)F)c2cc(C(=O)Nc3ccc(F)c(Cl)c3)sc21,11,44,61*,-4,1,20
COc1ccc2nnc(-c3ccc(C(F)(F)F)cc3)n2n1,-1,25,-12,12,61*,5
COc1cc(NC(=O)CSc2nnc(-c3cc(C)on3)o2)cc(OC)c1,-6,12,7,7,2,-7

# Assay outcomes deposited in PubChem by several laboratories.
